This note sets out measurements from PubChem BioAssay (EPA / NIEHS).

Inconclusive results are not listed. Active and inactive are the calls of the source. The calls were made as follows: active = hit-call score of the fitted dose curve at least 0.9, where 1 is the maximum; inconclusive = response in the unintended direction; inactive = score below 0.9.

The nature of the test: ATG_XTT_Cytotoxicity: Cytotoxicity Assessment in the Attagene TRANS-FACTORIAL HepG2 Assay (AID 2283584). In short, it runs like this: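 24 h chemical exposure of reporter-transfected HepG2; XTT signal loss vs DMSO indicates cytotoxicity.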
On to `COc1cc(C(C)C)ccc1C`, for which the molecule was classed as inactive.
The result for `CCCCCCCC/C=C\CCCCCCCC(=O)OCC` reads “inactive”.
`CCOC(=O)CC(C)O` (stereo not given): the molecule was called inactive.
As to `CCCC(O)C(O)CO` (stereo not given), the call was inactive.
For `COC(=O)c1ccc([N+](=O)[O-])cc1`, the call was inactive.
As to `C=CC(=C)CCCC(C)(C)OC(C)=O`, the molecule was called inactive.
`C=Cc1ccc(C(C)(C)C)cc1`: the molecule was classed as inactive.
`COc1cc(Cl)c(OC)cc1N`: the molecule was classed as inactive.
As for `CCCCOCC`, the entry is “inactive”.
As for `CCCCC(CC)COC(C)=O` (stereo not given), the entry is “inactive”.
As for `CCCCCCCCCC(=O)OC`, the call was inactive.
As to `COc1ccc(CCO)cc1`, the molecule was called inactive.
As for `Clc1cc(Cl)c(-c2c(Cl)c(Cl)cc(Cl)c2Cl)cc1Cl`, the entry is “inactive”.
The result for `Oc1ccc2cc(SSc3ccc4cc(O)ccc4c3)ccc2c1` reads “inactive”; that for `CN(c1nccc(=O)[nH]1)C1CCN(c2nc3ccccc3n2Cc2ccc(F)cc2)CC1`, “inactive”.
The result for `CCCCCCC(C)Nc1ccc(Nc2ccccc2)cc1` (stereo not given) reads “inactive”; that for `CCN(CCC#N)c1ccc(N=Nc2ccc([N+](=O)[O-])cc2)cc1`, “inactive”; that for `CC1=C(Br)C(=O)C(Br)=C/C1=C(/c1ccccc1S(=O)(=O)O)c1cc(Br)c(O)c(Br)c1C`, “inactive”.
Consider `CN(C)c1ccncc1`, for which the outcome was inactive.
Regarding `CC(C)(C)C1=CC(=O)C(C(C)(C)C)=CC1=O`, the call was inactive.
As for `NCc1ccco1`, the entry is “inactive”; as for `C=CC(C)C#N` (stereo not given), “inactive”.
Turning to `C=C(C)C1CC=C(C)C(=O)C1` (stereo not given), the result was inactive.
As for `C=Cc1ccncc1`, the entry is “inactive”; as for `CCOC(=O)CN`, “inactive”.
As for `Nc1ccc(Cl)c([N+](=O)[O-])c1`, the molecule was called inactive.
For `Nc1c(S(=O)(=O)O)cc(Br)c2c1C(=O)c1ccccc1C2=O`, the result was inactive.
`C=C(C)[C@@H]1CC=C(C)C(=O)C1`: the outcome was inactive.
As for `COc1cccc(OC)c1O`, the outcome was inactive.
Consider `CCNCCO`, for which the call was inactive.
In the case of `CC=Cc1ccc(OCC)c(O)c1`, the molecule was called inactive.
For the molecule `C=C(C)[C@H]1CC=C(C)C(=O)C1`, the molecule was called inactive.
In the case of `O=C1OC(=O)c2c(Br)c(Br)c(Br)c(Br)c21`, the molecule was classed as inactive.
For the molecule `CC1(C)COCN1`, the call was inactive.
On to `CCC1CCCCC1`, for which the molecule was classed as inactive.
As for `CCCCCCC(O)CCCCCCCCCCC(=O)O` (stereo not given), the outcome was inactive.
Consider `CC=Cc1ccc(OC)c(OC)c1`, for which the call was inactive.
The result for `Nc1ccc2cc(S(=O)(=O)O)cc(O)c2c1N=Nc1ccccc1C(F)(F)F` reads “inactive”; that for `OC[C@H]1O[C@@H]2O[C@H]3[C@H](O)[C@@H](O)[C@@H](O[C@H]4[C@H](O)[C@@H](O)[C@@H](O[C@H]5[C@H](O)[C@@H](O)[C@@H](O[C@H]6[C@H](O)[C@@H](O)[C@@H](O[C@H]7[C@H](O)[C@@H](O)[C@@H](O[C@H]8[C@H](O)[C@@H](O)[C@@H](O[C@H]9[C@H](O)[C@@H](O)[C@@H](O[C@H]1[C@H](O)[C@H]2O)O[C@@H]9CO)O[C@@H]8CO)O[C@@H]7CO)O[C@@H]6CO)O[C@@H]5CO)O[C@@H]4CO)O[C@@H]3CO`, “inactive”.
Consider `CCCCCCC(=O)c1ccccc1`, for which the result was inactive.
